# Several values for one entry are separate records, joined by “and”; a condition that tells them apart may be missing. Identical values can stand only once. In all, about 16,000 compounds went through this assay and about 2,600 (16%) were called active. Inconclusive results (about 20%) are left out. The sample holds actives, similar compounds and a random draw of the others, so the mix is not that of the screen. Calls follow the shape of the dose curve; as a rule, active = well fitted curve in the direction sought with a large enough effect; inconclusive = small, poorly fitted or top-dose-only effect, or effect the other way; inactive = no such curve, though single readings can be large or run the other way. A structure can be active in one record and inactive in another.
# Target: Cytochrome P450 2D6 (Homo sapiens) (UniProt P10635)
# Assay: Cytochrome panel assay with activity outcomes
# Conditions: recombinant CYP, pro-luciferin dealkylation, luminescence, p450-cyp2d6; series mostly up to 57.1 µM; activity, negative = inhibition: at the top concentration
# % is scaled to controls: 0 for no effect and ±100 for the full control effect.
# Cytochrome P450 2D6 (Homo sapiens), sequence (P10635 whole entry, looked up): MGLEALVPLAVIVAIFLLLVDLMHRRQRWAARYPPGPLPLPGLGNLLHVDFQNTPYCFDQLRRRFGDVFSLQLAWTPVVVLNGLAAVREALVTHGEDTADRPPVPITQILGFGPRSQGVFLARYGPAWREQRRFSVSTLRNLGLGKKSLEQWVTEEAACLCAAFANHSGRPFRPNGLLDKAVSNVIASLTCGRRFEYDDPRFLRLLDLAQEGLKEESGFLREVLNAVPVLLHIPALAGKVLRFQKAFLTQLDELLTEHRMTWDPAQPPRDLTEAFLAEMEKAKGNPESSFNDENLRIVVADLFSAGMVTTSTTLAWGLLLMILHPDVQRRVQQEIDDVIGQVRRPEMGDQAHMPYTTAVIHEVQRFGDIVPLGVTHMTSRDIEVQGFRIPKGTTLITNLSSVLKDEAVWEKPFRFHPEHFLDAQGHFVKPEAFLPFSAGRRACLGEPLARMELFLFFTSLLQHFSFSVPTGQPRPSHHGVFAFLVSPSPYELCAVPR
Compound,"activity, negative = inhibition",AC50
C[C@H]1CCCC=CC2C[C@H](O)C[C@@H]2[C@H](O)/C=C\C(=O)O1 (stereo partly drawn),9.19% (inactive),
O=C1/C(=C\c2ccccc2)C[C@@]2(O)[C@H]3Cc4ccc(O)c5c4[C@@]2(CCN3CC2CC2)[C@@H]1O5,12.5% (inactive),
CC[C@@]1(c2ccc(N)cc2)CCC(=O)NC1=O,,inactive
COc1cccc(-n2c(O)c(C=NCCN3CCOCC3)c(=O)[nH]c2=O)c1,-36.7% (inactive),
CCCCCCN=Cc1c(O)n(C)c(=O)n(C)c1=O,-19% (inactive),
CN1CCc2nc3ccc(F)cc3c(C(N)=O)c2C1,-18.2% (inactive),
Cc1nc(-c2ccc(-c3ccc(C(=O)N4CCc5cc6c(cc54)C4(CCN(C)CC4)CO6)cc3)c(C)c2)no1,,31.6 µM (active)
C=C1C/C(=C\C)C(=O)O[C@@H]2CCN3CC=C(COC(=O)[C@@]1(C)O)[C@H]23,3.61% [at 25.6 µM] (inactive),
Nc1ncnc2c1ncn2[C@@H]1O[C@@H](COP(=O)(O)CP(=O)(O)OP(=O)(O)O)[C@H](O)[C@@H]1O,-5.92% (inactive),
CCN(CC)c1ccc(/C=C2/C(=O)NC(=O)N(CC3CCCO3)C2=O)cc1 (stereo not drawn),-5.7% (inactive),
c1cncc([C@@H]2CCCCN2)c1,-6.82% [at 25.6 µM] (inactive),
Cc1o[nH]c(=O)c1C[C@@H](N)C(=O)O,2.96% (inactive),
CN1C(=O)C(C2c3ccccc3C(=O)N2Cc2ccc([N+](=O)[O-])cc2)C(=O)N(C)C1=O (stereo not drawn),-17.5% (inactive),
NC[C@H](CC(=O)O)c1ccc(Cl)cc1,,0.794 µM (active)
CCN1C[C@]2(COC(=O)c3ccccc3N3C(=O)C[C@H](C)C3=O)CC[C@H](OC)[C@@]34[C@@H]5C[C@H]6[C@H](OC)[C@H]5[C@](O)(C[C@@H]6OC)[C@@](O)([C@@H](OC)[C@@H]23)[C@@H]14,-20.1% (inactive),
COc1ccc2[nH]cc(C3=CCNCC3)c2c1,-4.23% (inactive),
N#Cc1ccc(CN2CCCC3(CCN(C(=O)Oc4ccccc4)CC3)C2)cc1,-4.69% (inactive),
COC(=O)[C@@H]1[C@@H](O)[C@@]2(O)c3c(OC)cc(OC)cc3O[C@@]2(c2ccc(OC)cc2)[C@H]1c1ccccc1,18.2% [at 11.4 µM] (inactive),
Nc1nnnn1CCO,3.8% [at 11.4 µM] (inactive),
C[C@@]12CC[C@@H]3c4ccc(O)cc4C[C@H](CCCCCCCCCS(=O)CCCC(F)(F)C(F)(F)F)[C@H]3[C@@H]1CC[C@@H]2O (stereo partly drawn),-5.58% (inactive),
O=C(O)C(=O)Cc1ccc2c(c1)OCO2,-12.2% [at 11.4 µM] (inactive),
CN1CC[C@@]2(CCCN(C(=O)Oc3ccccc3)C2)C1,-12.1% (inactive),
Cc1ccc(OP(=O)(Oc2ccc(C)cc2)N2C=Cc3ccccc3[C@H]2C#N)cc1,-6.26% [at 11.4 µM] (inactive),
N#Cc1cccc(NC(=O)N2CCCC3(CCN(C(=O)Oc4ccccc4)CC3)C2)c1,-9.57% (inactive),

Compound,"activity, negative = inhibition",AC50
CCN(CC)CCO[C@H]1CC[C@@]2(C)C(=CC[C@@H]3[C@H]2CC[C@]2(C)C(=O)CC[C@H]32)C1,,0.0794 µM (active)
CN1[C@H]2CC(=O)C[C@@H]1[C@@H](O)C2,,inactive
CC1(C)[C@@H]2CC[C@]1(C)CN(CCC[N+](C)(C)C)C2,2.02% [at 11.4 µM] (inactive),
C[C@H]1C(=O)O[C@@H]2CCN3CC=C(COC(=O)[C@@](C)(O)[C@@]1(C)O)[C@H]23,6.81% [at 25.6 µM] (inactive),
CC(=O)c1c(O)c(C)c(O)c(Cc2c(O)c3c(c(C(=O)/C=C\c4ccccc4)c2O)OC(C)(C)C=C3)c1O,-9.48% (inactive),
CCOC(=O)c1[nH]c(C)c(C(=O)N2CCC3(CC2)OCCO3)c1C,8.23% (inactive),
NC(=O)CI,-9.38% (inactive),
CCC1(C)CC(=O)NC(=O)C1,3.83% [at 25.6 µM] (inactive),
O=C(O)[C@H]1[O][Sb][O][C@@H](C(=O)O)C1O (stereo partly drawn),-8.1% [at 11.4 µM] (inactive),
NNC(N)=O,12.2% (inactive),
COC(=O)[C@H]1[C@H](c2ccccc2)C(=O)[C@@]2(O)c3ccccc3O[C@@]12c1ccccc1,1.53% [at 11.4 µM] (inactive),
CC(=O)OCC1=C(C(=O)O)N2C(=O)[C@@H](N)[C@@H]2SC1,5.59% [at 25.6 µM] (inactive),
CCn1cc(C(=O)O)c(=O)c2cc3c(cc21)OCO3,2.37% [at 25.6 µM] (inactive),
COc1cc([C@@H](O)CN)ccc1O,-2.5% (inactive),
N#Cc1ccc(CN2CC[C@@]3(CCCN(C(=O)Oc4ccccc4)C3)C2)cc1,,3.16 µM (active)
CS(=N)(=O)CC[C@H](N)P(=O)(O)O (stereo partly drawn),-6.15% [at 11.4 µM] (inactive),
c1cc(CN2CCCCC2)cc(OCCCNc2nc3ccccc3s2)c1,4.28% (inactive),
CCCCc1ccc(C(=O)O)nc1,,inactive
Cc1nc(N)sc1CCN,-0.208% (inactive),
CN(C)Cc1c[nH]c2ccccc12,,0.158 µM (active)
NS(=O)(=O)C[C-]1C=C[CH]([Sb-]([Cl])([Cl])([Cl])([Cl])[Cl])C=C1.c1ccncc1 (stereo not drawn),7.69% [at 11.4 µM] (inactive),
Oc1ccc2c3c1O[C@H]1c4c(c5ccccc5n4Cc4ccccc4)C[C@]4(O)[C@H](C2)N(CC2CC2)CC[C@@]314,-5.11% (inactive),
CN(C)C=C1C(=O)N(C2CCCCC2)C(=O)N(C2CCCCC2)C1=O,10.7% (inactive),
CC(=O)Nc1ccccc1C(=O)OCc1ccc(C(=O)c2ccccc2)cc1,0.604% (inactive),

Compound,"activity, negative = inhibition",AC50
CCN1C[C@]2(C)CC[C@@H](O)[C@]34[C@@H]5CC6[C@@H](OC)C[C@@](O)([C@H]5[C@@H]6O)[C@@H](C[C@@H]23)[C@H]14,3.37% (inactive),
C[C@]12CC[C@H]3c4ccc(O)cc4CC[C@@H]3[C@H]1CC[C@@H]2OP(=O)(O)O,11.2% [at 11.4 µM] (inactive),
C[C@H](N[C@@H](C)CCc1ccccc1)[C@H](O)c1ccc(O)cc1,,2 µM (active)
Nc1nc(N)c2nc(CNc3ccc(C(=O)N[C@H](CCC(=O)O)C(=O)O)cc3)cnc2n1,-1.59% (inactive),
COCCCN1CCN(c2nnc3n2-c2sc(Br)cc2C(c2ccccc2Cl)=NC3)CC1,9.92% (inactive),
COc1ccccc1N1CCNCC1,-9.83% (inactive),
CCOC(=O)c1cncn1[C@H](C)c1ccccc1,-4.57% (inactive),
CCOc1ccc2c(c1)C(C)=CC(C)(C)N2,,2.51 µM (active)
OCc1cnc[nH]1,-1.75% (inactive),
CCCN(CCC)[C@@H]1CCc2cccc(O)c2C1,,3.16 µM (active) and inactive and 794 nM (active)
COc1cc(CCN)c(OC)c(OC)c1,0.204% [at 11.4 µM] (inactive),
CC(C)CN1CCC2(CC1)CCN(S(C)(=O)=O)CC2,,0.794 µM (active)
CC(C)C(=O)N1C2CCC1CC(O)(c1ccc(F)cc1)C2 (stereo not drawn),-8.02% (inactive),
CC[n+]1c(/C=C/N(C)c2ccccc2)sc2ccc(Cl)cc21,,0.0112 µM (active)
C[C@]12CC[C@@H]3[C@H](CCC4=CC(=O)CC[C@]43C)[C@]1(O)CC[C@@]2(O)C(=O)CO,16.3% [at 11.4 µM] (inactive),
COc1ccc2[nH]c3c(c2c1)CCN=C3C,,0.631 µM (active)
COC(=O)N1CCC2(CCCN(C)C2)CC1,-15% (inactive),
CCCN(CCC)[C@H]1CCc2c(F)ccc(O)c2C1,,631 nM (active) and 1.58 µM (active)
CCCCCCC[n+]1ccc(-c2cc[n+](CCCCCCC)cc2)cc1,,7.94 µM (active)
Fc1ccc(CCNCc2cccc(Cl)c2)cc1,,0.794 µM (active)
Cn1cnc(CCN)c1,10.3% (inactive),
CN1C(=O)c2ccccc2Sc2ccc(C(=O)N3CCC4(CC3)OCCO4)cc21,13.9% (inactive),
Clc1ccccc1-c1cncnc1NCCc1cnc[nH]1,,3.98 µM (active)
c1ccc(N2CCCC3(CCNCC3)C2)nc1,,10 µM (active)

Compound,"activity, negative = inhibition",AC50
N[C@H](CCl)C(=O)O,4.24% (inactive),
O=C(CCN1CC2CCC(CC2)C1)c1cccs1,,2 µM (active)
CC[C@@H]1CN2CCc3cc(OC)c(OC)cc3[C@H]2C[C@@H]1C[C@@H]1NCCc2cc(OC)c(OC)cc21,3.48% (inactive),
COc1cc(C=C(C#N)C#N)cc(O)c1O,-10.1% (inactive),
CC(C)CN1CC2(CCN(C(=O)c3ccncc3)CC2)C1,,3.98 µM (active)
CC[C@H](Oc1ccc(Cl)cc1)C(=O)OC1C[C@H]2CC[C@@H](C1)N2C (stereo partly drawn),,0.00631 µM (active)
O=C(O)c1ccccc1-c1c2cc(Br)c(=O)cc-2oc2[c]([Hg])c(O)c(Br)cc12,-18.3% [at 25.6 µM] (inactive),
CCC(=O)O[C@@](Cc1ccccc1)(c1ccccc1)[C@@H](C)CN(C)C,,7.94 µM (active)
CNC(=O)Oc1ccc2c(c1)[C@@]1(C)CCN(C)[C@@H]1N2C,,0.251 µM (active)
N[C@@H](Cc1cc(Br)c(O)c(Br)c1)C(=O)O,10.2% [at 11.4 µM] (inactive),
CCN1CCC2(CC1)NC(CO)(CO)CO2,10.6% (inactive),
O=C(CNS(=O)(=O)c1ccc(Br)s1)N1CCC2(CC1)OCCO2,-8.62% (inactive),
CCNC(=S)NC1CC2CCCC(C1)N2Cc1ccco1 (stereo not drawn),,2 µM (active)
Cc1ncc([N+](=O)[O-])n1CCN=[N+]=[N-],0.431% [at 11.4 µM] (inactive),
COC1=CC(=O)O[C@@H](/C=C\c2ccccc2)C1,0.589% [at 25.6 µM] (inactive),
C=CCN1C(=O)c2ccccc2Sc2ccc(C(=O)N3CCC4(CC3)OCCO4)cc21,-5.85% (inactive),
C(=NC12CN3CN(CN(C3)C1)C2)c1cccs1,5.66% (inactive),
Cc1sc2c(c1C)C(c1ccc(C(C)(C)C)cc1)=NCC(=O)N2CC(=O)Nc1nccs1,-25.8% (inactive),
CCC(CC)C(=O)NC1CCSC1=O (stereo not drawn),0.616% (inactive),
C[N+](C)(C)CCCCCC[N+](C)(C)C,-2.19% (inactive),
CC(C)n1cnc2c(C(=O)N[C@H]3CN4CCC3CC4)cc(Cl)cc21,3.65% (inactive),

# From PubChem BioAssay AID1851 (National Center for Advancing Translational Sciences (NCATS), 2009)
